Results filed as inconclusive are left out. Where a call stands in place of a potency, no number is given. Calls of active or inactive are those of the source. Unless noted, calls follow the shape of the dose curve; as a rule, active = well fitted curve in the direction sought with a large enough effect in the repeat runs; inconclusive = weak or mixed curves; inactive = no such curve, though single readings can be large; an effect the other way counts as inactive or inconclusive.
Tests used:
[1] = qHTS assay for small molecules that induce genotoxicity in human embryonic kidney cells expressing luciferase-tagged ATAD5 (AID 651632); also: nearly all actives have a fitted effect of over 15% in size
Procedure, shortened: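 Test compounds were delivered by pin tool onto HEK293T reporter cells (2,000/well) expressing ATAD5 fused to luciferase. After 16 hr at 37C, 5% CO2, Amplite was added for 30 min at room temperature and luminescence was measured.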

[2] = qHTS assay for small molecule agonists of the p53 signaling pathway - cell viability (AID 651633; calls by dose curve; also: nearly all actives have a fitted effect of over 30% in size; also: potency is read from the fitted curve at half-maximal effect)
Procedure, shortened: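 p53RE-bla cells, seeded at 4,000 per well and rested 5 h at 37 C/5% CO2, received compounds in DMSO for 16 h at 37 C. CellTiter-Glo was then added, and luminescence was read after 30 min at room temperature to gauge cytotoxicity.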

[3] = qHTS assay for small molecules that induce genotoxicity in human embryonic kidney cells expressing luciferase-tagged ATAD5 - cell viability (AID 651634; calls by dose curve; also: nearly all actives have a fitted effect of over 25% in size)
Procedure, shortened: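 Quantitative high-throughput format. HEK293T cells expressing ATAD5 fused to luciferase were plated at 2,000 cells/well and treated 15.5 hr with compound versus DMSO. Viability was determined by fluorescent live-cell protease substrate, 30 min at 37C.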

[4] = qHTS assay for small molecule disruptors of the mitochondrial membrane potential - cell viability (AID 720634; calls by dose curve;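 also: human HepG2 liver cancer cells; nearly all actives have a fitted effect of over 20% in size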)
Procedure, shortened: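 Same-well counter-screen: following the MMP dye addition, CellTiter-Glo was added to 1 hr compound-treated HepG2 cells and luminescence read after 30 min at room temperature.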

[5] = qHTS assay for small molecule disruptors of the mitochondrial membrane potential (AID 720635)
Procedure, shortened: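 HepG2 cells (2,000/well) attached overnight at 37C, then took compound for 1 hr at 37C, 5% CO2. Mito-MPS dye was added for 30 min; fluorescence was read at 490/535 nm (monomers) and 540/590 nm (aggregates).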

[6] = qHTS assay to test for compound auto fluorescence at 590 nm (red) in HepG2 cells (AID 720674)
Procedure, shortened: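 Intrinsic compound fluorescence in the red window (Ex/Em 540/590 nm) is measured in attached HepG2 cells exposed for 1 hr, DMSO vehicle as baseline, benchmarked to Rose Bengal sodium.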

[7] = qHTS assay to test for compound auto fluorescence at 535 nm (green) in HepG2 cells (AID 720675)
[8] = qHTS assay to test for compound auto fluorescence at 460 nm (blue) in HEK293 cells (AID 720678)
Procedure, shortened: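 Blue read-out at excitation 405 nm and emission 460 nm follows overnight compound exposure of HEK293 cells at 37C in 5% CO2. Activity is given as auto fluorescence equivalency to triamterene.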

[9] = qHTS assay to test for compound auto fluorescence at 590 nm (red) in HEK293 cells (AID 720679)
Procedure, shortened: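 Red channel, Ex/Em 540/590nm; signal expressed as equivalency to Rose Bengal sodium. HEK293, 2,000 cells/well, 10% dialyzed FBS; 23 nL compound pinned after 4-5 hr attachment; overnight 37C/5% CO2 before reading.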

[10] = qHTS assay to test for compound auto fluorescence at 535 nm (green) in HEK293 cells (AID 720680)
[11] = qHTS assay to test for compound auto fluorescence at 460 nm (blue) in HEK293 cell free culture (AID 720681)
Procedure, shortened: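 Test compounds were pinned into cell-free culture medium (DMEM with 10% FBS) and fluorescence was read directly at Ex/Em 405/460 nm. Signals were expressed as fluorescence equivalents of triamterene, with DMSO vehicle as control.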

[12] = qHTS assay to test for compound auto fluorescence at 535 nm (green) in HEK293 cell free culture (AID 720682)
Procedure, shortened: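 Steps: dispense DMEM/10% FBS into empty wells; pin in compound or DMSO; measure fluorescence at 485/535 nm. Values are fluorescein equivalents.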

[13] = qHTS assay to test for compound auto fluorescence at 590 nm (red) in HEK293 cell free culture (AID 720683)
Procedure, shortened: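 Tox21 10K library compounds were pinned into cell-free DMEM with 10% FBS and fluorescence was read at excitation 540 nm. Activity is expressed as Rose Bengal sodium equivalency.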

[14] = qHTS assay to test for compound auto fluorescence at 590 nm (red) in HepG2 cell free culture (AID 720684)
Procedure, shortened: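 Ex 540 / Em 590 nm read of compound in cell-free MEM (10% FBS). Rose Bengal sodium reference.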

[15] = qHTS assay to test for compound auto fluorescence at 460 nm (blue) in HepG2 cell free culture (AID 720685)
Procedure, shortened: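 Cell-free plates of MEM plus 10% FBS received 23 nL compound or DMSO vehicle; blue-channel (405/460 nm) intensity scored against triamterene as reference fluorophore.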

[16] = qHTS assay to test for compound auto fluorescence at 535 nm (green) in HepG2 cell free culture (AID 720686)
[17] = qHTS assay to test for compound auto fluorescence at 460 nm (blue) in HepG2 cells (AID 720687)
Procedure, shortened: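 Cells (2,000/well in MEM with 10% FBS) attached overnight at 37 C, then were exposed to compound or DMSO for 1 hr at 37 C, 5% CO2. Fluorescence read at Ex/Em 405/460 nm, expressed as triamterene-equivalent signal.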

[18] = biological target: Glucocorticoid receptor (Homo sapiens) (UniProt P04150); assay: qHTS assay to identify small molecule agonists of the glucocorticoid receptor (GR) signaling pathway (AID 720691; active = well fitted activation curve with a large enough effect in the signal ratio in the repeat runs, not every such curve was filed as active; the % refers to the signal ratio; also: potency is read from the fitted curve at half-maximal effect); settings: GR-bla HeLa, beta-lactamase reporter ratio, 18 h; activation: at 62.4 µM (top of the series)
Chain of Glucocorticoid receptor (Homo sapiens) (P04150 whole entry, looked up): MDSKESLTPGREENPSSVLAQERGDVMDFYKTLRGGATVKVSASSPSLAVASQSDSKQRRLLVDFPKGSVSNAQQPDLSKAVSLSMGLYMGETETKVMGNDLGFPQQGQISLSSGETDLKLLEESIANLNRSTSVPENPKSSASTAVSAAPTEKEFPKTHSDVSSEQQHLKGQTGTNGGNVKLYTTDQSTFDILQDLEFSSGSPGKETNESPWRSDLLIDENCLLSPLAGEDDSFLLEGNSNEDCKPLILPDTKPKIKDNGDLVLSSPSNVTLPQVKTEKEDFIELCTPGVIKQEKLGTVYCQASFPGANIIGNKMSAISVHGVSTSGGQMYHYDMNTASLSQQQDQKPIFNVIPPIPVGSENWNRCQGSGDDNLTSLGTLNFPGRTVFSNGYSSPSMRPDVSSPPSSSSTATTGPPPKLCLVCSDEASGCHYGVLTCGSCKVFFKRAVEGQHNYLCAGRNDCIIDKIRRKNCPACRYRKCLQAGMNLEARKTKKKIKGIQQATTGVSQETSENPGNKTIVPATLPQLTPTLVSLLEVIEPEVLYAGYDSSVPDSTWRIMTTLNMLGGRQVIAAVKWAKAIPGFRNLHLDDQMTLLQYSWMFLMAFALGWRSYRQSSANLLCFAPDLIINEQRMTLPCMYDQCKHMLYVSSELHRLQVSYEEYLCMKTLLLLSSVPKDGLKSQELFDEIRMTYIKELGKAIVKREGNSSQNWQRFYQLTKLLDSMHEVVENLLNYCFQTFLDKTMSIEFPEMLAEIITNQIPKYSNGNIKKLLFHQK
Procedure, shortened: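 A HeLa cervical cancer line expressing GR and a glucocorticoid response element-driven beta-lactamase gene is treated with compounds for 18 h; LiveBLAzer B/G FRET substrate is then applied and fluorescence read.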

[19] = biological target: Glucocorticoid receptor (Homo sapiens) (UniProt P04150); assay: qHTS assay to identify small molecule antagonists of the glucocorticoid receptor (GR) signaling pathway (AID 720692; active = well fitted inhibition curve with a large enough effect in the signal ratio in the repeat runs, not every such curve was filed as active; the % refers to the signal ratio)
Procedure, shortened: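 GRE-bla HeLa line, dex-stimulated (5 nM final). Compound exposure 18 h, 37 C. Beta-lactamase FRET read after 2 h RT substrate.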

CC(=O)O[C@H]1CC[C@@]2(C)C(=CC[C@H]3[C@@H]4CC[C@H](C(C)=O)[C@@]4(C)CC[C@@H]32)C1
Potency [1]: inactive
Potency [2]: inactive
Potency [3]: inactive
Potency [4]: inactive
Potency [5]: inactive
Potency [6]: inactive
Potency [7]: inactive
Potency [8]: inactive
Potency [9]: inactive
Potency [10]: inactive
Potency [11]: inactive
Potency [12]: inactive
Potency [13]: inactive
Potency [14]: inactive
outcome [15]: inactive
Potency [16]: inactive
outcome [17]: inactive
Potency [18]: inactive

CN=C(NC)NCc1ccccc1
Potency [1]: inactive
Potency [2]: inactive
Potency [3]: inactive
Potency [4]: inactive
Potency [5]: inactive
Potency [6]: inactive
Potency [7]: inactive
Potency [8]: inactive
Potency [9]: inactive
Potency [10]: inactive
Potency [11]: inactive
Potency [12]: inactive
Potency [13]: inactive
Potency [14]: inactive
outcome [15]: inactive
Potency [16]: inactive
outcome [17]: inactive
Potency [18]: inactive

CC(=O)O[C@]1(C(C)=O)CC[C@H]2[C@@H]3CCC4=CC(=O)CC[C@]4(C)[C@@]3(F)[C@@H](O)C[C@@]21C
Potency [1]: inactive
Potency [2]: inactive
Potency [3]: inactive
Potency [4]: inactive
Potency [5]: inactive
Potency [6]: inactive
Potency [7]: inactive
Potency [8]: inactive
Potency [9]: inactive
Potency [10]: inactive
Potency [11]: inactive
Potency [12]: inactive
Potency [13]: inactive
Potency [14]: inactive
outcome [15]: inactive
Potency [16]: inactive
outcome [17]: inactive
Potency [18]: 0.0379 µM (active)

CC1CS(=O)(=O)CCN1/N=C/c1ccc([N+](=O)[O-])o1 (stereo unspecified)
Potency [1]: inactive
Potency [2]: inactive
Potency [3]: inactive
Potency [4]: inactive
Potency [5]: inactive
Potency [6]: inactive
Potency [7]: inactive
Potency [8]: inactive
Potency [9]: inactive
Potency [10]: inactive
Potency [11]: inactive
Potency [12]: inactive
Potency [13]: inactive
Potency [14]: inactive
outcome [15]: inactive
Potency [16]: inactive
outcome [17]: inactive
Potency [18]: inactive
Potency [19]: inactive

O=[n+]1ccn([O-])c2ccccc21
Potency [1]: inactive
Potency [2]: inactive
Potency [3]: inactive
Potency [4]: inactive
Potency [5]: inactive
Potency [6]: inactive
Potency [7]: inactive
Potency [8]: inactive
Potency [9]: inactive
Potency [10]: inactive
Potency [11]: inactive
Potency [12]: inactive
Potency [13]: inactive
Potency [14]: inactive
outcome [15]: inactive
Potency [16]: inactive
outcome [17]: inactive
Potency [18]: inactive
Potency [19]: inactive

O=C(O)CCC/C=C\C[C@@H]1[C@@H](/C=C/[C@@H](O)COc2cccc(C(F)(F)F)c2)[C@H](O)C[C@@H]1O
Potency [1]: inactive
Potency [2]: inactive
Potency [3]: inactive
Potency [4]: inactive
Potency [5]: inactive
Potency [6]: inactive
Potency [7]: inactive
Potency [8]: inactive
Potency [9]: inactive
Potency [10]: inactive
Potency [11]: inactive
Potency [12]: inactive
Potency [13]: inactive
Potency [14]: inactive
outcome [15]: inactive
Potency [16]: inactive
outcome [17]: inactive
Potency [18]: inactive

CCCCC(O)c1ccccc1 (stereo unspecified)
Potency [1]: inactive
Potency [2]: 26.6 µM (active)
Potency [3]: inactive
Potency [4]: inactive
Potency [5]: inactive
Potency [6]: inactive
Potency [7]: inactive
Potency [8]: inactive
Potency [9]: inactive
Potency [10]: inactive
Potency [11]: inactive
Potency [12]: inactive
Potency [13]: inactive
Potency [14]: inactive
outcome [15]: inactive
Potency [16]: inactive
outcome [17]: inactive
Potency [18]: inactive
Potency [19]: inactive

O=C(OC[C@H]1O[C@](O)(COC(=O)c2cccnc2)[C@@H](OC(=O)c2cccnc2)[C@@H]1OC(=O)c1cccnc1)c1cccnc1
Potency [1]: inactive
Potency [2]: inactive
Potency [3]: inactive
Potency [4]: inactive
Potency [5]: inactive
Potency [6]: inactive
Potency [7]: inactive
Potency [8]: inactive
Potency [9]: inactive
Potency [10]: inactive
Potency [11]: inactive
Potency [12]: inactive
Potency [13]: inactive
Potency [14]: inactive
outcome [15]: inactive
Potency [16]: inactive
outcome [17]: inactive
Potency [18]: inactive
Potency [19]: inactive

CCCCCCCCCCCC(=O)OC[C@@H](O)C1OC[C@H](O)[C@H]1O (stereo partly specified)
Potency [1]: inactive
Potency [2]: inactive
Potency [3]: inactive
Potency [4]: inactive
Potency [5]: inactive
Potency [6]: inactive
Potency [7]: inactive
Potency [8]: inactive
Potency [9]: inactive
Potency [10]: inactive
Potency [11]: inactive
Potency [12]: inactive
Potency [13]: inactive
Potency [14]: inactive
outcome [15]: inactive
Potency [16]: inactive
outcome [17]: inactive
Potency [18]: inactive
Potency [19]: inactive

O=C(CCCCCCCCCCCCC1CCCC1)Nc1ccc(S(=O)(=O)c2ccc(NC(=O)CCCCCCCCCCCCC3CCCC3)cc2)cc1
Potency [1]: inactive
Potency [2]: inactive
Potency [3]: inactive
Potency [4]: inactive
Potency [5]: inactive
Potency [6]: inactive
Potency [7]: inactive
Potency [8]: inactive
Potency [9]: inactive
Potency [10]: inactive
Potency [11]: inactive
Potency [12]: inactive
Potency [13]: inactive
Potency [14]: inactive
outcome [15]: inactive
Potency [16]: inactive
outcome [17]: inactive
Potency [18]: inactive
Potency [19]: inactive

CCCC(=O)Nc1c(I)cc(I)c(CC(CC)C(=O)O)c1I (stereo unspecified)
Potency [1]: inactive
Potency [2]: inactive
Potency [3]: inactive
Potency [4]: inactive
Potency [5]: inactive
Potency [6]: inactive
Potency [7]: inactive
Potency [8]: inactive
Potency [9]: inactive
Potency [10]: inactive
Potency [11]: inactive
Potency [12]: inactive
Potency [13]: inactive
Potency [14]: inactive
outcome [15]: inactive
Potency [16]: inactive
outcome [17]: inactive
Potency [18]: inactive

CCCCCCCCCCCCCCCC(=O)OC[C@@H](O)[C@H]1OC[C@H](O)[C@H]1O
Potency [1]: inactive
Potency [2]: inactive
Potency [3]: inactive
Potency [4]: inactive
Potency [5]: inactive
Potency [6]: inactive
Potency [7]: inactive
Potency [8]: inactive
Potency [9]: inactive
Potency [10]: inactive
Potency [11]: inactive
Potency [12]: inactive
Potency [13]: inactive
Potency [14]: inactive
outcome [15]: inactive
Potency [16]: inactive
outcome [17]: inactive
Potency [18]: inactive

C/C(=C(\CCOC(=O)c1ccccc1)SS/C(CCOC(=O)c1ccccc1)=C(/C)N(C=O)Cc1cnc(C)nc1N)N(C=O)Cc1cnc(C)nc1N
Potency [1]: inactive
Potency [2]: inactive
Potency [3]: inactive
Potency [4]: inactive
Potency [5]: inactive
Potency [6]: inactive
Potency [7]: inactive
Potency [8]: inactive
Potency [9]: inactive
Potency [10]: inactive
Potency [11]: inactive
Potency [12]: inactive
Potency [13]: inactive
Potency [14]: inactive
outcome [15]: inactive
Potency [16]: inactive
outcome [17]: inactive
Potency [18]: inactive
Potency [19]: inactive
